Data: the supplement of paper PMC8728848
The full list was thinned out, with the strongest signals kept by preference.

How the values were obtained:
Test in all cases: glycan array binding signal (z-score within array); higher = stronger binding
Conditions in all cases: glycan notation: IUPAC condensed, linker removed
[1] = biological target: Fuc(a1-2)Gal(b1-3)GalNAc(a1-3)[Fuc(a1-2)]Gal(b1-4)Glc
Method in brief: (§1)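 Glycan array data were curated from 3228 arrays in the Consortium for Functional Glycomics database and kept only where the protein sequence was available. Glycan names were converted to IUPAC-condensed notation, and columns mapping to the same glycan were averaged. The binding signal is a within-array Z-score, averaged across arrays of the same protein sequence at different concentrations or buffers and across linkers. Negative Z-scores can be read as non-binding.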

[2] = biological target: Fuc(a1-2)Gal(b1-4)Fuc(a1-3)]GlcNAc(b1-2)Man(a1-3)[Fuc(a1-2)Gal(b1-4)[Fuc(a1-3)]GlcNAc(b1-2)Man(a1-6)]Man(b1-4)GlcNAc(b1-4)GlcNAc
Method in brief: as §1

[3] = biological target: Fuc(a1-2)Gal(b1-4)[Fuc(a1-3)]GlcNAc(b1-2)Man(a1-3)[Fuc(a1-2)Gal(b1-4)[Fuc(a1-3)]GlcNAc(b1-2)Man(a1-6)]Man(b1-4)GlcNAc(b1-4)[Fuc(a1-6)]GlcNAc
Method in brief: as §1

[4] = biological target: Fuc(a1-2)Gal(b1-4)[Fuc(a1-3)]GlcNAc(b1-3)Gal(b1-4)[Fuc(a1-3)]GlcNAc(b1-3)Gal(b1-4)[Fuc(a1-3)]GlcNAc
Method in brief: as §1

Fuc(a1-2)Gal6S(b1-4)Glc = biological target: Fuc(a1-2)Gal6S(b1-4)Glc
Method in brief: as §1

[5] = biological target: Fuc(a1-2)[Gal(a1-3)]Gal(b1-3)GalNAc(b1-3)Gal(a1-4)Gal(b1-4)Glc
Method in brief: as §1

[6] = biological target: Fuc(a1-2)[Gal(a1-3)]Gal(b1-4)[Fuc(a1-3)]Glc
Method in brief: as §1

[7] = biological target: Fuc(a1-2)[Gal(a1-3)]Gal(b1-4)[Fuc(a1-3)]GlcNAc
Method in brief: as §1

[8] = biological target: Fuc(a1-2)[GalNAc(a1-3)]Gal(b1-3)GlcNAc(b1-3)GalNAc
Method in brief: as §1

[9] = biological target: Fuc(a1-2)[GalNAc(a1-3)]Gal(b1-4)Glc
Method in brief: as §1

Fuc(a1-3)GlcNAc = biological target: Fuc(a1-3)GlcNAc
Method in brief: as §1

[10] = biological target: Fuc(a1-3)[Gal(b1-4)]GlcNAc6S
Method in brief: as §1

Gal(b1-3)Gal(b1-4)GlcNAc = biological target: Gal(b1-3)Gal(b1-4)GlcNAc
Method in brief: as §1

[11] = biological target: Gal(b1-3)GlcNAc(a1-6)Gal(b1-4)GlcNAc
Method in brief: as §1

[12] = biological target: Gal(b1-3)GlcNAc(b1-6)GalNAc
Method in brief: as §1

[13] = biological target: Gal(b1-4)GlcNAc(b1-2)Man(a1-3)[Gal(b1-4)GlcNAc(b1-2)Man(a1-6)]Man(b1-4)GlcNAc(b1-4)[Fuc(a1-6)]GlcNAc
Method in brief: as §1

[14] = biological target: Gal(b1-4)GlcNAc(b1-3)Gal(b1-4)GlcNAc
Method in brief: as §1

[15] = biological target: Gal(b1-4)GlcNAc(b1-3)Gal(b1-4)GlcNAc(b1-3)Gal(b1-4)GlcNAc(b1-2)[Gal(b1-4)GlcNAc(b1-3)Gal(b1-4)GlcNAc(b1-3)Gal(b1-4)GlcNAc(b1-6)]Man(a1-6)[Gal(b1-4)GlcNAc(b1-3)Gal(b1-4)GlcNAc(b1-3)Gal(b1-4)GlcNAc(b1-2)Man(a1-3)]Man(b1-4)GlcNAc(b1-4)[Fuc(a1-6)]GlcNAc
Method in brief: as §1

[16] = biological target: Gal(b1-4)GlcNAc(b1-3)Gal(b1-4)GlcNAc(b1-3)Gal(b1-4)GlcNAc(b1-3)Gal(b1-4)GlcNAc(b1-2)Man(a1-3)[Gal(b1-4)GlcNAc(b1-3)Gal(b1-4)GlcNAc(b1-3)Gal(b1-4)GlcNAc(b1-3)Gal(b1-4)GlcNAc(b1-2)Man(a1-6)]Man(b1-4)GlcNAc(b1-4)GlcNAc
Method in brief: as §1

[17] = biological target: Gal(b1-4)GlcNAc(b1-3)GalNAc
Method in brief: as §1

Gal(b1-4)GlcNAc6P = biological target: Gal(b1-4)GlcNAc6P
Method in brief: as §1

[18] = biological target: Gal3S(b1-4)[Fuc(a1-3)]Glc6S
Method in brief: as §1

GlcA(b1-6)Gal = biological target: GlcA(b1-6)Gal
Method in brief: as §1

[19] = biological target: GlcNAc(a1-3)Gal(b1-4)GlcNAc
Method in brief: as §1

[20] = biological target: GlcNAc(a1-4)Gal(b1-4)GlcNAc(b1-3)Gal(b1-4)Glc
Method in brief: as §1

[21] = biological target: GlcNAc(b1-2)Man(a1-3)[GlcNAc(b1-4)][GlcNAc(b1-2)Man(a1-6)]Man(b1-4)GlcNAc(b1-4)GlcNAc
Method in brief: as §1

[22] = biological target: GlcNAc(b1-2)[GlcNAc(b1-4)]Man(a1-3)[GlcNAc(b1-4)][GlcNAc(b1-2)[GlcNAc(b1-6)]Man(a1-6)]Man(b1-4)GlcNAc(b1-4)GlcNAc
Method in brief: as §1

[23] = biological target: GlcNAc(b1-3)Gal(b1-4)GlcNAc(b1-2)Man(a1-3)[GlcNAc(b1-3)Gal(b1-4)GlcNAc(b1-2)Man(a1-6)]Man(b1-4)GlcNAc(b1-4)[Fuc(a1-6)]GlcNAc
Method in brief: as §1

[24] = biological target: GlcNAc(b1-3)Gal(b1-4)GlcNAc(b1-3)Gal(b1-4)GlcNAc
Method in brief: as §1

[25] = biological target: GlcNAc(b1-3)Gal(b1-4)GlcNAc(b1-3)Gal(b1-4)GlcNAc(b1-2)Man(a1-3)[GlcNAc(b1-3)Gal(b1-4)GlcNAc(b1-3)Gal(b1-4)GlcNAc(b1-2)Man(a1-6)]Man(b1-4)GlcNAc(b1-4)[Fuc(a1-6)]GlcNAc
Method in brief: as §1

B1: LlpA (Arthrobacter sp) (protein)
chain: MGSSHHHHHHSSGLVPRGSHMTLHPETALRPGAAATSPNSRYRLLYQTDGNLVLYGPDGPLWDSGTNGHGAGACIMQADGNLVLYGPNDEYVWDTETDNNPGSRLVIQDDGNAVIYRPDGSPLWATETCQPPGSADSHVLQSGSTLTPTHGIRSANGLYGLLYQTDGNLVFYGPDGPLWDSGTNGRGAGACIMQPDGNLVLYGPHDEYVWDTETDNNPGSRLVIQDDGNAVIYRPDGNPTWVTGTH
[1]
  glycan array binding signal (z-score): -0.605
[2]
  glycan array binding signal (z-score): 1.72
[3]
  glycan array binding signal (z-score): 1.97
[4]
  glycan array binding signal (z-score): -0.294
Fuc(a1-2)Gal6S(b1-4)Glc
  glycan array binding signal (z-score): 0.733
[5]
  glycan array binding signal (z-score): -0.344
[6]
  glycan array binding signal (z-score): -1.15
[7]
  glycan array binding signal (z-score): 0.864
[8]
  glycan array binding signal (z-score): 2.37
[9]
  glycan array binding signal (z-score): -0.96
Fuc(a1-3)GlcNAc
  glycan array binding signal (z-score): -0.654
[10]
  glycan array binding signal (z-score): 1.84
Gal(b1-3)Gal(b1-4)GlcNAc
  glycan array binding signal (z-score): 0.043
[11]
  glycan array binding signal (z-score): -0.211
[12]
  glycan array binding signal (z-score): -0.718
[13]
  glycan array binding signal (z-score): 1.04
[14]
  glycan array binding signal (z-score): -0.238
[15]
  glycan array binding signal (z-score): 0.644
[16]
  glycan array binding signal (z-score): -0.527
[17]
  glycan array binding signal (z-score): -0.295
Gal(b1-4)GlcNAc6P
  glycan array binding signal (z-score): 0.159
[18]
  glycan array binding signal (z-score): 2.1
GlcA(b1-6)Gal
  glycan array binding signal (z-score): 0.793
[19]
  glycan array binding signal (z-score): 0.79
[20]
  glycan array binding signal (z-score): 0.389
[21]
  glycan array binding signal (z-score): -0.798
[22]
  glycan array binding signal (z-score): -0.159
[23]
  glycan array binding signal (z-score): 0.596
[24]
  glycan array binding signal (z-score): -0.689
[25]
  glycan array binding signal (z-score): 2.11
